VHR inh abs – inhibitors of human VHR1 phosphatase (DUSP3). AID 1654. inhibition, % at 13.3 µM. recombinant VHR phosphatase, pNPP absorbance. 290,000 tested, 0.52% active; in the data active = inhibition above about 50%
FBA Mtb inh – inhibits M. tuberculosis FBA enzyme. 360,000 tested, 2.3% active. purified M. tuberculosis FBA, fluorescence read-out. P9WQA3. inhibition, % at 1 µM; in the data active = inhibition above about 27%;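 also: 0% = vehicle and 100% = reference inhibitor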
RecA intein inh – Mtb RecA intein splicing inhibition. inhibition, % (test concentration not listed). cell-free RecA intein splicing, fluorescence. AID 2221. 290,000 tested, 0.75% active; in the data active = inhibition above about 30%;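 also: 0% = vehicle wells and 100% = reference inhibitor control wells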
Target sequence (P9WHJ3 whole entry, looked up): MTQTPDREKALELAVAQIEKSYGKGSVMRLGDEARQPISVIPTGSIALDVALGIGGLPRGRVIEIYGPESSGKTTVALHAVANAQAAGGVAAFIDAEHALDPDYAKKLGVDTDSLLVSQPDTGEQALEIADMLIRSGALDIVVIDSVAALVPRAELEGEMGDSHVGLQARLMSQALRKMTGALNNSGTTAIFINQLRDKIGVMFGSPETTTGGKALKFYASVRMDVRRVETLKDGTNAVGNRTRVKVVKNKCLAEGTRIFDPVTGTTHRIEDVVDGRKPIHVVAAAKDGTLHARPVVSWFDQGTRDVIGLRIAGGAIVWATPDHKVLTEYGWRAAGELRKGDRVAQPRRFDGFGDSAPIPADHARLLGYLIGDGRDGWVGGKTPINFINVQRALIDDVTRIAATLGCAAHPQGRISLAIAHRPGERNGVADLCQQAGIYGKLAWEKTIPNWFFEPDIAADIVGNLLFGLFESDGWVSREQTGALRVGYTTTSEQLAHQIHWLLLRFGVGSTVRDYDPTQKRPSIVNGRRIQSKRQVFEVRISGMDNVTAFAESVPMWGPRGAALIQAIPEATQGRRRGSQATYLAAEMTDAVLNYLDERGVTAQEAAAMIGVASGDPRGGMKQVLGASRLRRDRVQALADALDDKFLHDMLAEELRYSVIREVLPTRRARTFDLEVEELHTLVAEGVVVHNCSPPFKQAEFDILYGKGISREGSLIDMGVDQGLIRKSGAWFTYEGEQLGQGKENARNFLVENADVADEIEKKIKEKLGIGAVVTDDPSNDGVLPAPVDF
GDH-TPI counter-1 – counter-screen for M. tuberculosis FBA inhibitors: GDH-TPI coupled enzymes; AID 588335; GDH-TPI coupled enzyme counterscreen, NADH absorbance; inhibition, % at 4.8 µM; 360,000 tested, 1.2% active;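 also: 0% = DMSO wells and 100% = wells lacking the enzyme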
CCHF vOTU inh – blocks the CCHF virus ovarian tumor domain protease; inhibition, % at 11.5 µM; AID 651958; CCHFV vOTU protease, Pep-AMC fluorescence; 370,000 tested, 0.55% active; also: 0% = vehicle wells with enzyme and 100% = no enzyme wells
3CLpro inhibitor – SARS-CoV 3CLpro protease inhibition; P0C6X7; recombinant SARS-CoV 3CLpro, quenched FRET peptide cleavage; inhibition, % at 6 µM; 290,000 tested, 0.14% active; in the data active = inhibition above about 12%
Mtb FBA inh conf – Mtb FBA inhibition, confirmed; purified M. tuberculosis FBA, fluorescence read-out; inhibition, % at 1 µM; 5,600 tested, 78% active; shares compounds with FBA Mtb inh; in the data active = inhibition above about 27%;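 also: 0% = vehicle wells and 100% = reference inhibitor wells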
GDH-TPI counter-2 – GDH-TPI inhibition counter-screen for FBA inhibitors. shares compounds with FBA Mtb inh. GDH-TPI coupled enzyme counterscreen, fluorescence. inhibition, % at 1 µM. 5,600 tested, 81% active. AID 652141; in the data active = inhibition above about 10%
GDH-TPI DR – counter-screen for M. tuberculosis FBA inhibitors: GDH-TPI dose response | shares compounds with FBA Mtb inh | GDH-TPI coupled enzyme assay, fluorescence, artifact counterscreen | IC50, µM | 170 tested, 79% active; call rule not given here
An asterisk follows results filed as active; . = no result given; + = active, no number. Sampled rows, rich in hits. Any-hit rate of the full collection: about 4.7%. Rule as the data show it, unless noted: active = inhibition above about 30%; inactive = the rest.

SMILES | VHR inh abs | FBA Mtb inh | RecA intein inh | GDH-TPI counter-1 | CCHF vOTU inh | 3CLpro inhibitor | Mtb FBA inh conf | GDH-TPI counter-2 | others
O=c1nc2cccc3c2=c(/c1=C(\O)c1ccccc1)c1ccccc1c3=O | 44.5 | 29.2* | -2.8 | 17.0 | -13.0 | 8.1 | -3.8 | -6.0
CCc1c(C)nc2c(-c3ccccc3)c[nH]n2c1=O | 0.3 | 32.6* | 0.0 | 5.7 | -2.9 | -5.5 | 14.7 | 8.7 | GDH-TPI DR=8.1*
O=C(c1ccccc1)N1CCCCCC1 | 0.1 | 3.2 | -1.9 | 12.9 | 12.9 | -3.9 | . | .
CCC(C)(C)NC(=O)CN(Cc1ccccc1Cl)C(=O)CCC(=O)Nc1cc(C)ccn1 | 17.3 | -2.8 | -5.3 | 0.6 | -3.3 | -4.0 | . | .
Cc1cccc(Nc2ccccc2C(=O)OCC(=O)N2CCOCC2)c1C | 27.1 | 2.4 | -2.0 | 3.2 | 3.3 | 3.3 | . | .
CCOC(=O)c1nnc(-c2ccc(C)cc2)nc1Sc1ccccc1Cl | 15.6 | 5.5 | 22.2 | 12.8 | 3.5 | -4.6 | . | .
Cc1ccc2[nH]c(=O)c(CN(Cc3cccnc3)Cc3nnnn3CC3CCCO3)cc2c1 (stereo unspecified) | 32.4 | 2.2 | -1.6 | 18.5 | 0.4 | -2.2 | . | .
CCOC(=O)[C@@]12CCC3=C1N(CCC3)C(=O)[C@H](CC(=O)N1CCOCC1)C2 | . | . | . | . | -1.1 | . | . | .
Cc1oc2c(CN3CCOCC3)c(O)ccc2c(=O)c1-c1ccc(Br)cc1 | -2.4 | 67.8* | 1.3 | 10.0 | -20.3 | -2.4 | 4.4 | -4.4
COc1ccc(/C=C(\C)C(=O)c2c(C)cc(C)[nH]c2=O)cc1 | . | -8.9 | -4.2 | 26.5 | 0.2 | . | . | .
Cc1ccc(-n2c(C)cc(/C=N/NC(=O)Cn3c4ccccc4c(=O)c4ccccc43)c2C)cc1 | -1.6 | 74.0* | -47.3 | 12.5 | -40.6 | -3.3 | 133.3* | 119.1*
O=C(NCc1cccnc1)C1C2C=CC(C2)C1C(=O)Nc1cccc(C(F)(F)F)c1 (stereo unspecified) | . | -1.7 | . | -0.9 | 5.4 | . | . | .
Cc1c(OC(C)C(=O)NCc2ccncc2)ccc2c3c(c(=O)oc12)CCCC3 (stereo unspecified) | 38.7 | 33.9* | 0.2 | 11.6 | -10.5 | -4.9 | -0.2 | -3.0
COc1ccc(-c2coc3cc(O)ccc3c2=O)cc1OC | 7.1 | 17.2 | 0.0 | 21.0 | -5.8 | 1.8 | . | .
C/C(CC(=O)Nc1ccccn1)=N\NC(=O)c1ccccc1 | 2.6 | . | 11.2 | . | . | 1.6 | . | .
CCOC(=O)C1CCN(S(=O)(=O)c2ccc3c4c(cccc24)C(=O)N3CC)CC1 | . | 42.6* | . | 27.3 | -36.8 | . | 48.9* | 30.5*
CCOC(=O)c1sc2nc(C(C)C)c3c(c2c1N)CCC3 | -1.6 | 28.8* | -6.8 | 4.4 | -6.2 | 1.6 | 95.8* | 82.2*
Cc1c(NC(=S)N/N=C/c2ccc(N(C)C)cc2)c(=O)n(-c2ccccc2)n1C | -0.8 | 33.0* | -4.7 | 33.2* | -39.1 | 3.5 | 115.9* | 87.5*
CCN(CC)c1ccc(/C=N/N2C(=O)c3ccccc3C2=O)cc1 | -5.7 | 1.8 | -0.5 | 23.9 | 4.7 | -1.5 | . | .
COc1ccc(C(=O)N/N=C(\c2ccccc2)c2ccccn2)cc1 | 2.6 | 49.4* | 2.7 | 17.1 | 0.9 | -0.1 | 147.2* | 115.5*
CS(=O)(=O)c1ccccc1-c1nc(-c2ccc([N+](=O)[O-])cc2)no1 | 2.2 | 4.4 | -1.7 | 6.1 | -17.7 | -1.8 | . | .
CNC(=O)c1cc2cc(OC)ccc2n1CCN(C)C | 10.5 | 29.4* | 2.8 | 0.0 | -6.1 | -5.1 | 109.8* | 74.3*
CCCc1cc(=O)oc2c(CN(CC)CC)c(O)c(Cl)cc12 | -6.5 | . | -139.0 | 22.7 | -325.1 | 3.2 | . | .
CCC1Cc2c(nc(N)c3c(N)nc(N4CCOCC4)c(C#N)c23)O1 (stereo unspecified) | 7.2 | 36.7* | -22.8 | 19.8 | -39.0 | -0.4 | 147.1* | 121.9*
Cc1[nH]c2ccccc2c1-c1nc2ccccc2[nH]1 | -4.0 | 14.4 | 1.6 | 11.2 | 6.1 | 1.1 | . | .
SMILES | VHR inh abs | FBA Mtb inh | RecA intein inh | GDH-TPI counter-1 | CCHF vOTU inh | 3CLpro inhibitor | Mtb FBA inh conf | GDH-TPI counter-2 | others
COCC(C)NC(=O)c1ccc2nc(-c3ccccc3)c(-c3ccccc3)nc2c1 (stereo unspecified) | -3.8 | 42.4* | -0.4 | 18.5 | -50.2 | 9.0 | 51.8* | 49.4*
C[C@H]1NC(=O)[C@]2(C)[C@@H](c3ccccc3)[C@H]3COc4ccccc4[C@H]3N2C1=O | . | 3.0 | . | 0.5 | -5.8 | . | . | .
Cc1ccc(F)c(S(=O)(=O)NC(=O)C2(C)CCN2C(=O)C2(c3ccc(Cl)cc3)CCC2)c1 (stereo unspecified) | . | 2.1 | . | 16.1 | 12.4 | . | . | .
CCCCN1CC[C@H](C)Oc2cc(Br)ccc2S1(=O)=O | . | . | . | . | 17.0 | . | . | .
COc1ccc(-c2cc(-c3ccc(Cl)cc3)c(C#N)c(SCC(=O)O)n2)cc1 | -16.3 | 47.5* | -2.7 | 16.8 | -22.7 | -1.9 | 52.8* | 36.9*
COCCOC(=O)C1=C(C)NC2=C(C(=O)CC(C)(C)C2)C1c1cccnc1 (stereo unspecified) | -7.7 | 38.7* | -137.6 | 0.9 | -75.9 | -5.9 | + | +
N#Cc1ccccc1COC(=O)c1cccnc1N | 4.8 | 46.0* | 0.5 | 6.8 | -55.9 | 1.8 | 152.8* | 96.4*
COc1ccc2c(c1)cc(C(=O)N[C@H](C(=O)N1CCC[C@H]1C(=O)O)C(C)C)n2C | 0.3 | 106.1* | 5.4 | 10.8 | -30.3 | 6.8 | 159.2* | 112.8*
CC[C@@H](C)[C@H](NC(=O)Cc1c(C)c2c(cc(C)c3c(C)coc32)oc1=O)C(=O)O | 5.2 | 63.7* | -6.6 | 8.2 | -47.9 | 3.7 | 112.3* | 94.0*
O=C(O)CCC(=O)NN1C(=O)c2ccccc2NC1c1ccco1 (stereo unspecified) | 21.3 | 32.3* | -1.5 | 1.3 | -48.6 | 0.3 | -3.5 | -3.9
Cc1ccc(S(=O)(=O)N2CCC(=O)N([C@H](COC(=O)Nc3ccccc3)Cc3ccccc3)CC2)cc1 | . | . | . | . | 6.5 | . | . | .
CCCCn1c(=O)nc2n(-c3ccccc3)c3ccccc3cc-2c1=O | 13.2 | 45.6* | -43.1 | 10.4 | -46.6 | -6.6 | 122.5* | 98.0*
Cc1cccc(-c2nc3ccc(C(=O)N4CCC5(CC4)OCCO5)cc3nc2-c2cccc(C)c2)c1 | -0.7 | 42.5* | 11.4 | 16.2 | -37.0 | 5.2 | 117.2* | 78.6*
CN1CCN(C(=O)c2ccc3nc(-c4ccccc4)c(-c4ccccc4)nc3c2)CC1 | -2.1 | 30.2* | -1.0 | 10.4 | -50.0 | 1.4 | 168.1* | 135.2*
CCCCC(=O)N(C)c1c(CC)nc2c(OCC=C(C)C)cccn12 | . | -0.5 | . | 13.3 | . | . | . | .
CCCCN(C)C(=O)CCC(=O)Nc1ccc2nc(N3CCOCC3)cc(C)c2c1 | 25.9 | 49.2* | -1.9 | 17.8 | -82.0 | -3.6 | 154.0* | 124.7*
CCNC(=S)N/N=C/c1cc(C)n(-c2ccc(Cl)cc2)c1C | -2.2 | -1.5 | 8.5 | 6.2 | -2.0 | 1.6 | . | .
O=C(CNSc1ccc([N+](=O)[O-])cc1[N+](=O)[O-])OCc1ccccc1 | . | . | . | . | 5.9 | . | . | .

Screening results as filed in PubChem.
